Experiment [1] has as its target Oxysterols receptor LXR-beta (Homo sapiens) (UniProt P55055). The experiment can be described thus: ATG_LXRb_TRANS: Attagene TRANS-FACTORIAL HepG2 Assay for human Liver X Receptor beta (LXRb) (AID 2282981; active = hit-call score of the fitted dose curve at least 0.9, where 1 is the maximum). Particulars: HepG2 Attagene TRANS GAL4-LXRb reporter, mRNA. The procedure, abridged: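 After 24 h of chemical treatment, transfected HepG2 cells yield total RNA; reporter cDNA is PCR-amplified, FAM-labelled, HpaI-cut and run on capillary electrophoresis. Signal reflects chimeric LXRb-Gal4 activity on GAL4-UAS reporters.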

Experiment [2] concerns the target Hepatocyte nuclear factor 4-alpha (Homo sapiens) (UniProt P41235). The experiment can be described thus: ATG_HNF4a_TRANS: Attagene TRANS-FACTORIAL HepG2 Assay for human Hepatocyte Nuclear Factor 4 alpha (HNF4a) (AID 2282982; active = hit-call score of the fitted dose curve at least 0.9, where 1 is the maximum). Particulars: HepG2 HNF4a transactivation reporter, mRNA readout. An outline of the steps: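 Multiplexed reporter assay: transfected HepG2, 24 h exposure, total RNA → oligo(dT) RT → PCR → 6-FAM extension → HpaI digest → CE fluorescence. DMSO = negative control.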

Experiment [3] in a line: ATG_M_06_TRANS: Attagene TRANS-FACTORIAL HepG2 Assay for M06 Transcription Factor (Internal Marker) (AID 2282983; active = hit-call score of the fitted dose curve at least 0.9, where 1 is the maximum). The settings on record: HepG2 Attagene TRANS M06 internal marker reporter. The procedure, abridged:
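Multi-reporter-transfected HepG2, 24 h treatment; reporter transcripts quantified via RT-PCR, primer-extension labelling and CE. DMSO-normalized gain-of-signal fit.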

Experiment [4] is described as follows: ATG_M_32_TRANS: Attagene TRANS-FACTORIAL HepG2 Assay for M32 Transcription Factor (Internal Marker) (AID 2282984; active = hit-call score of the fitted dose curve at least 0.9, where 1 is the maximum;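 also: transcript level of a background control reporter unit measured by RT-PCR and capillary electrophoresis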). The settings on record: HepG2 Attagene TRANS M32 internal marker reporter. The procedure, abridged: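 Cell-based TRANS-format assay in HepG2: exogenous chimeric GAL4 reporter units transiently expressed, compounds applied 24 h. Reporter mRNA detected by RT-PCR plus capillary electrophoresis; this readout is an internal background marker.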

The target in experiment [5] is Nuclear receptor subfamily 4 group A member 2 (Homo sapiens) (UniProt P43354). Briefly: ATG_NURR1_TRANS: Attagene TRANS-FACTORIAL HepG2 Assay for human Nuclear Receptor Related Protein 1 (NURR1) (AID 2282985; active = hit-call score of the fitted dose curve at least 0.9, where 1 is the maximum). The settings on record: HepG2 Attagene TRANS reporter, mRNA readout. The procedure, abridged: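 Measures transcriptional activation by an exogenous NR-Gal4 chimera in transfected HepG2 liver cells. After 24 h, reporter RNA is reverse-transcribed, amplified and resolved by capillary electrophoresis; DMSO defines baseline.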

Experiment [6] deals with Transcriptional activator Myb (Homo sapiens) (UniProt P10242). The experiment can be described thus: ATG_Myb_CIS: Attagene CIS-FACTORIAL HepG2 Assay for human Myeloblastosis (Myb) Proto-Oncogene Transcription Factor (AID 2282986). Particulars: HepG2 Attagene CIS-FACTORIAL Myb reporter transcription; actives raise or lower the signal. An outline of the steps:
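After 24 h of compound dosing, total RNA from transfected HepG2 cells is reverse-transcribed and the reporter sequences amplified, labeled and separated by capillary electrophoresis. Values come from bidirectional fitting against DMSO.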

Experiment [7] addresses Nuclear respiratory factor 1 (Homo sapiens) (UniProt Q16656). Briefly: ATG_NRF1_CIS: Attagene CIS-FACTORIAL HepG2 Assay for human Nuclear Respiratory Factor 1 (NRF1) Orphan Gene (AID 2282987). Particulars: HepG2 NRF1 cis-element reporter, Attagene multiplex; actives raise or lower the signal. The procedure, abridged:
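Measured: fluorescent reporter-specific RT-PCR products from transfected HepG2 cells, separated by capillary electrophoresis. Exposure lasted 24 h. Analysis used bidirectional curve fitting with DMSO as negative control.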

The nature of experiment [8]: ATG_NFI_CIS: Attagene CIS-FACTORIAL HepG2 Assay for human Nuclear Factor I (NFI) (AID 2282989). The settings on record: HepG2 cis-regulatory reporter, NFI response element transcription; actives raise or lower the signal. An outline of the steps: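 Reporter transcripts were measured by RT-PCR with fluorescent primer extension and capillary electrophoresis 24 h post-treatment. HepG2 cells carried transiently transfected cis-regulated reporter constructs reporting endogenous factor activity; gain or loss fitted against DMSO baseline.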

Experiment [9] addresses Myc proto-oncogene protein (Homo sapiens) (UniProt P01106). The experiment can be described thus: ATG_Myc_CIS: Attagene CIS-FACTORIAL HepG2 Assay for human Myelocytomatosis (Myc) Proto-Oncogene Transcription Factor (AID 2282990). Particulars: HepG2, Attagene cis-reporter transcription factor activity; actives raise or lower the signal. An outline of the steps: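 Cells of the HepG2 human liver line bear multiple cis-driven reporter transcription units. Reporter mRNA after 24 h exposure is reverse-transcribed, amplified, labelled and resolved by capillary electrophoresis, with gain- or loss-of-signal fitting relative to DMSO.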

Experiment [10] can be described thus: ATG_NF_kB_CIS: Attagene CIS-FACTORIAL HepG2 Assay for human Nuclear Factor Kappa B (NF-kB) (AID 2282991). Particulars: HepG2 Attagene cis-factorial NF-kB reporter mRNA; actives raise or lower the signal. The procedure, abridged: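 Fluorescence of labelled RT-PCR products separated by capillary electrophoresis gives reporter mRNA levels from transfected HepG2 cells exposed 24 h; values are fitted in both directions relative to DMSO.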

A short description of experiment [11]: ATG_NRF2_ARE_CIS: Attagene CIS-FACTORIAL HepG2 Assay for human Nuclear Factor Erythroid 2 Related Factor 2 (NFR2) response to Antioxidant Response Elements (ARE) (AID 2282992). Particulars: HepG2 Attagene ARE/NRF2 reporter, transcription factor activity; actives raise or lower the signal. An outline of the steps: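 Using transiently transfected HepG2 cells exposed for 24 h, reporter mRNA levels were determined by RT-PCR with fluorescent primer extension and capillary electrophoresis, analysed for gain or loss of signal against DMSO.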

A short description of experiment [12]: ATG_Oct_MLP_CIS: Attagene CIS-FACTORIAL HepG2 Assay for human Octamer-Binding Transcription Factor (Oct) (AID 2282993). The settings on record: HepG2 Attagene cis-factorial Oct reporter, mRNA; actives raise or lower the signal. The procedure, abridged: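 Readout is reporter transcript level from RT-PCR with fluorescent primer extension and capillary electrophoresis, fitted in both directions against DMSO. Transfected HepG2 reporter units report endogenous factor activity after 24 h dosing.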

Experiment [13] addresses Cellular tumor antigen p53 (Homo sapiens) (UniProt P04637). Briefly: ATG_p53_CIS: Attagene CIS-FACTORIAL HepG2 Assay for human p53 Transcription Factor (AID 2282994). Particulars: HepG2 p53 cis-element reporter, Attagene mRNA; actives raise or lower the signal. The procedure, abridged:
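In HepG2 cells, reporter transcription units under cis-regulatory promoters were transiently introduced. Following 24 h treatment, RNA was processed to labelled, digested cDNA fragments read by capillary electrophoresis; fitting was bidirectional versus DMSO.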

For experiment [14], the target named is human Peroxisome Proliferator-activated Receptor alpha (PPARa), PPARA (gene 5465) (UniProt Q07869). The experiment can be described thus: ATG_PPARa_TRANS: Attagene TRANS-FACTORIAL HepG2 Assay for human Peroxisome Proliferator-activated Receptor alpha (PPARa) (AID 2283001; active = hit-call score of the fitted dose curve at least 0.9, where 1 is the maximum). An outline of the steps:
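Transfected HepG2 cells treated with test chemical for 24 h. RNA isolated, reverse-transcribed with oligo(dT), PCR-amplified, FAM-labelled and HpaI-digested. Fragments sized by capillary electrophoresis; gain-of-signal fit relative to DMSO.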

Experiment [15] deals with human Peroxisome Proliferator-activated Receptor delta (PPARd), PPARD (gene 5467) (UniProt Q03181). Briefly: ATG_PPARd_TRANS: Attagene TRANS-FACTORIAL HepG2 Assay for human Peroxisome Proliferator-activated Receptor delta (PPARd) (AID 2283002; active = hit-call score of the fitted dose curve at least 0.9, where 1 is the maximum). The procedure, abridged: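 Cell-based TRANS reporter: HepG2, transient MRTU transfection, 24 h exposure. Readout = reporter mRNA (RT-PCR/CE, 6-FAM). Gain-of-signal fit vs DMSO control.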

A short description of experiment [16]: BSK_3C_TissueFactor: BioMAP Diversity Plus: 3C Assay for Tissue Factor Biomarker Activity (AID 2282997). Particulars: BioMAP 3C HUVEC, tissue factor biomarker readout; actives raise or lower the signal. The procedure, abridged:
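In this endothelial system, HUVEC are treated for 24 h and Tissue Factor is assessed by ELISA, normalised to DMSO.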

Experiment [17] in a line: BSK_3C_uPAR: BioMAP Diversity Plus: 3C Assay for Urokinase-type plasminogen activator receptor (uPAR) Biomarker Activity (AID 2282998). The settings on record: BioMAP 3C HUVEC, uPAR biomarker ELISA; actives raise or lower the signal. An outline of the steps:
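Cell-surface uPAR on HUVEC (3C system) read by ELISA at 24 h post-treatment, with DMSO as baseline and fitting in both directions. Parallel cultures stained with SRB to flag overt cytotoxicity.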

Experiment [18] can be described thus: BSK_3C_VCAM1: BioMAP Diversity Plus: 3C Assay for Vascular cell adhesion molecule 1 (VCAM1) Biomarker Activity (AID 2282999). The settings on record: BioMAP 3C HUVEC, VCAM1 ELISA, cytokine-stimulated; actives raise or lower the signal. The procedure, abridged:
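Activity fitted in both directions relative to DMSO, with ELISA measurement of the surface marker on primary HUVEC (3C) at 24 h post-treatment; parallel SRB staining (0.1% SRB, TCA-fixed, 560 nm) flagged overt cytotoxicity.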

Experiment [19] can be described thus: BSK_4H_Eotaxin3: BioMAP Diversity Plus: 4H Assay for Eotaxin 3 Biomarker Activity (AID 2283000).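 As to outcome: CCL26 protein level quantified by ELISA in parallel with SRB cytotoxicity check.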 Particulars: primary human endothelial cells (HUVEC); actives raise or lower the signal. An outline of the steps:
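ELISA quantitation of CCL26 (Eotaxin-3) protein from chemically dosed human vascular endothelial cells at 24 h; increases and decreases both scored relative to DMSO-treated baseline.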

“And” between values parts separate entries of the source, which are not always exact repeats. Identical values can stand only once. Results filed as inconclusive are left out. A structure can be active in one record and inactive in another. The source made the active and inactive calls. The calls were made as follows, unless noted: active = hit-call score of the fitted dose curve at least 0.9, where 1 is the maximum; inactive = score below 0.9.

Myc proto-oncogene protein (Homo sapiens), sequence (P01106 whole entry, looked up): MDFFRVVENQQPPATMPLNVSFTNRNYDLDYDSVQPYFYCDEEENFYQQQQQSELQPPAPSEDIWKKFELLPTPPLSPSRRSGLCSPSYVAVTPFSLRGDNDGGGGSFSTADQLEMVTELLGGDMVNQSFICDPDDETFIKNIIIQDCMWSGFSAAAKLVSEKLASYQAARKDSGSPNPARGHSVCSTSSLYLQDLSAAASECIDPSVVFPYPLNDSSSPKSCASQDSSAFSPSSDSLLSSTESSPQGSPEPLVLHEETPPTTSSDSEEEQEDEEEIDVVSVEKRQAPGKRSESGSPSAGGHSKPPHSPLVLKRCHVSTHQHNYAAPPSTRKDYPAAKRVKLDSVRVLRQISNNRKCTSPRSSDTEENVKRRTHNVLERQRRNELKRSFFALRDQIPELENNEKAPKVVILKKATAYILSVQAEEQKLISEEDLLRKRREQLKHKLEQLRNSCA
Transcriptional activator Myb (Homo sapiens), sequence (P10242 whole entry, looked up): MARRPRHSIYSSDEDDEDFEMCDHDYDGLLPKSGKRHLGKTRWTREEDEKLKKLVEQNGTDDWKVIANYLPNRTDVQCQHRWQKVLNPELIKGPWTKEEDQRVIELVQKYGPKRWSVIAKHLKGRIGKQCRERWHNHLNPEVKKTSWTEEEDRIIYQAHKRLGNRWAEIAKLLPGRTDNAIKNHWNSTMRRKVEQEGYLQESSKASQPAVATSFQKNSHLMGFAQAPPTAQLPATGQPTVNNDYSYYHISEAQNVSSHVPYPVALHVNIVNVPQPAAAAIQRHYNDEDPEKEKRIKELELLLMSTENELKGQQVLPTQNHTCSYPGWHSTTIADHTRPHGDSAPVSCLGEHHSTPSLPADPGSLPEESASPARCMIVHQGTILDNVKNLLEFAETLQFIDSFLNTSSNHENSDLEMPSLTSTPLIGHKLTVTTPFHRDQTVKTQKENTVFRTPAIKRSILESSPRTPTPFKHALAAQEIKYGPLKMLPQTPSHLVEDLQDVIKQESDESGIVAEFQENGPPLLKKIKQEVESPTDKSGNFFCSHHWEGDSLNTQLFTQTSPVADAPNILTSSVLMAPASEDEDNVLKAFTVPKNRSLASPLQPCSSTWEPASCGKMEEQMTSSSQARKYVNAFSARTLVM
Nuclear respiratory factor 1 (Homo sapiens), sequence (Q16656 whole entry, looked up): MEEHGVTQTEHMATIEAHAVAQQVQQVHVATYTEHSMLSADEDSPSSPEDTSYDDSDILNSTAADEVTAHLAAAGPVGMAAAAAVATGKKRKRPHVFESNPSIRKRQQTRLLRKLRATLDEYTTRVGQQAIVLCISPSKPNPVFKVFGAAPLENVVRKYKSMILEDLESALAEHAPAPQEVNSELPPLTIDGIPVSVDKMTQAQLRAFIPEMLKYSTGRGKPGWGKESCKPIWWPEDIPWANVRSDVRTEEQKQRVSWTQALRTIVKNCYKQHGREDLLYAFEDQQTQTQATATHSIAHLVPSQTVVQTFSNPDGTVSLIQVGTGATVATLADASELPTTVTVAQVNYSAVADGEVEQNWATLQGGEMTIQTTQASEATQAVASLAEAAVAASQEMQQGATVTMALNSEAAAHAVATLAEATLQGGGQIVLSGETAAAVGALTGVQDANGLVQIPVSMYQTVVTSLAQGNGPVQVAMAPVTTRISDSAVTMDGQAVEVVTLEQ
human Peroxisome Proliferator-activated Receptor delta (PPARd), PPARD (gene 5467), sequence (Q03181 whole entry, looked up): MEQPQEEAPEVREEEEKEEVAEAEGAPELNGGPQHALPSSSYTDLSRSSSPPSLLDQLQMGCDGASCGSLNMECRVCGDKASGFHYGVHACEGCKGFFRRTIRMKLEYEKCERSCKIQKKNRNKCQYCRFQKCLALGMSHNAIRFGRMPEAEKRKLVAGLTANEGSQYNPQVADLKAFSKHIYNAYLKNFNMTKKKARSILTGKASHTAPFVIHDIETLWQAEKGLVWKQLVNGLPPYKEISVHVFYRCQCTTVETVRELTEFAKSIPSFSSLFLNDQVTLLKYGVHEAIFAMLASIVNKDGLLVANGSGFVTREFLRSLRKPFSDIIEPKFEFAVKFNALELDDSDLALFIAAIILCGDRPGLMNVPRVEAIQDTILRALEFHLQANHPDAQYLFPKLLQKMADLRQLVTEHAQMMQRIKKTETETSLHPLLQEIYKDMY
Hepatocyte nuclear factor 4-alpha (Homo sapiens), sequence (P41235 whole entry, looked up): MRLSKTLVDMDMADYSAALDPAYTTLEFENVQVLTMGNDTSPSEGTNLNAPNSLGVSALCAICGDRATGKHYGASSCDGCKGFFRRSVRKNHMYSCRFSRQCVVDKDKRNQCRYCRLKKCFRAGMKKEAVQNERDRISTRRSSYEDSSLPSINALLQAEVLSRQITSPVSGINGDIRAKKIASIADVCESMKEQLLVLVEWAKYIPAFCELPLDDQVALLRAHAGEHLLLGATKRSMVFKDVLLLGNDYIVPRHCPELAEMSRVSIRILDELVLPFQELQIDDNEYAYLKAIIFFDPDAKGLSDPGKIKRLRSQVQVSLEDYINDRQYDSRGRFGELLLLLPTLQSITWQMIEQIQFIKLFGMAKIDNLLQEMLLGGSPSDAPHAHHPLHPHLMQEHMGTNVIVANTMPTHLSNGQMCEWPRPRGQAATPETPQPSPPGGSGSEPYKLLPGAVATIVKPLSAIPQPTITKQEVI
Oxysterols receptor LXR-beta (Homo sapiens), sequence (P55055 whole entry, looked up, the tested form may be a part): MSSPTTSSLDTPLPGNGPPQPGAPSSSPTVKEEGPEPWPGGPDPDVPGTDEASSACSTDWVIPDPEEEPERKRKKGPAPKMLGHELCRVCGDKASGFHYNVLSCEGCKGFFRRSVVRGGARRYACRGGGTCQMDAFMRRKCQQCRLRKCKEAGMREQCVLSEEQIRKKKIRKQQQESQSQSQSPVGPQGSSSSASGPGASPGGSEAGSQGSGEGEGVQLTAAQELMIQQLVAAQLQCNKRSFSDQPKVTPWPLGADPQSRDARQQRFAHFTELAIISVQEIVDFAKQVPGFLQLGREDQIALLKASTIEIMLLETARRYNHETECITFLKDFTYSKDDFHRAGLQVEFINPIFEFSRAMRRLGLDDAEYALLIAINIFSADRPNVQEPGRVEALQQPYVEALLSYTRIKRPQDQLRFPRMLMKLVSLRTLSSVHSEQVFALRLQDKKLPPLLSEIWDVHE
Cellular tumor antigen p53 (Homo sapiens), sequence (P04637 whole entry, looked up, the tested form may be a part): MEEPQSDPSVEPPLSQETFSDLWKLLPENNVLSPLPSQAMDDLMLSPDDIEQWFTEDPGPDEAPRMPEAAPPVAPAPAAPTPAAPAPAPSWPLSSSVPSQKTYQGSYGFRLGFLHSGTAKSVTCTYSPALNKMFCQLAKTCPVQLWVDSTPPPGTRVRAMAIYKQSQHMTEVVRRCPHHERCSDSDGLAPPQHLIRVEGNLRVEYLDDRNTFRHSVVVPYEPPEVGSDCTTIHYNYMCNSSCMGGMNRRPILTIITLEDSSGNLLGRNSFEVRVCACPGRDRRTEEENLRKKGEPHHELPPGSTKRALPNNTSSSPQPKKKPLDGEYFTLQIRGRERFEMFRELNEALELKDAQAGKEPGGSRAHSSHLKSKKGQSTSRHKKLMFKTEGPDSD
Nuclear receptor subfamily 4 group A member 2 (Homo sapiens), sequence (P43354 whole entry, looked up, the tested form may be a part): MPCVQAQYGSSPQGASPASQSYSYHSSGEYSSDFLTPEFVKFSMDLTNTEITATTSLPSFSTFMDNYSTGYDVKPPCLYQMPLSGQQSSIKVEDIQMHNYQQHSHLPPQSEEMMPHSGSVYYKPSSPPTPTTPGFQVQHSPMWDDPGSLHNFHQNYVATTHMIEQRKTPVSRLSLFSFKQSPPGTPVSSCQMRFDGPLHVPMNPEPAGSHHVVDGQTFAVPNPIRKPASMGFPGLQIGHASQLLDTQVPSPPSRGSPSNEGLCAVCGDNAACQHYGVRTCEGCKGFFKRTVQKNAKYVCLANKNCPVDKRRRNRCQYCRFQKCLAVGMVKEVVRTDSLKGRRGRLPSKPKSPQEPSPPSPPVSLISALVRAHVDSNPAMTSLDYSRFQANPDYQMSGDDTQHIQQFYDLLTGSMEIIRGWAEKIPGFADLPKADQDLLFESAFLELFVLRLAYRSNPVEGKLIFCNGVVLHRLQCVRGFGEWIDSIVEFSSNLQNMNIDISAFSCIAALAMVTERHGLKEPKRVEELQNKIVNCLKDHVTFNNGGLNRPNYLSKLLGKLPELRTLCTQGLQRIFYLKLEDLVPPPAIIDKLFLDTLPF
human Peroxisome Proliferator-activated Receptor alpha (PPARa), PPARA (gene 5465), sequence (Q07869 whole entry, looked up, the tested form may be a part): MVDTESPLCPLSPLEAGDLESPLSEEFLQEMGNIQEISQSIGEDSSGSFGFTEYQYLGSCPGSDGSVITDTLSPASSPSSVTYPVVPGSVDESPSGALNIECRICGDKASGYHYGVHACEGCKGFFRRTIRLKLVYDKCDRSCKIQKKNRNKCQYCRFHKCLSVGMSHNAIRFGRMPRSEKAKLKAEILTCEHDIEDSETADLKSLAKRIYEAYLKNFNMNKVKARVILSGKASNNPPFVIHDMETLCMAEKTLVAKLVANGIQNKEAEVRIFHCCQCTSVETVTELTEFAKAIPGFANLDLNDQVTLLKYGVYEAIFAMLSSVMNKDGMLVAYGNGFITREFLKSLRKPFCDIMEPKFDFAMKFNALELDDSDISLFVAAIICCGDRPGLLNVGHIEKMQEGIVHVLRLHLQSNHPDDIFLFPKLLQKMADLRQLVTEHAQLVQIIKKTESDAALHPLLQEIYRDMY

On to `CCCCCCCCCCCC[N+](C)(C)CCCCCCCCCCCC`, for which the result in experiment [1], in [3], in experiment [4], in [5], in [6] and in experiment [7] was inactive. The call in experiment [8], in [10], in experiment [14] and in [15] was inactive. In addition, the AC50 in [2] is 58.1 µM (active); in [9] it was 100 µM (active); in experiment [11], 10.4 µM (active); in experiment [12], 5.23 µM (active); in experiment [13], 10.4 µM (active).

Regarding `CCCCCCCCCCCCCCC`, the call in [1], in [5], in [6], in [7], in experiment [9] and in experiment [10] was inactive. Also, the outcome in [11], in experiment [12], in experiment [16], in experiment [17], in experiment [18] and in experiment [19] was inactive. Moreover, the outcome in experiment [15] was inactive.

For the molecule `NNC(=O)CCCCC(=O)NN`, the molecule was classed as inactive in [1], in experiment [2], in [4], in experiment [6], in experiment [7] and in [8]. Besides, the molecule was called inactive in experiment [9], in experiment [11], in [12], in experiment [14] and in experiment [15].

As to `CN(C)c1ccc(C(=C2C=CC(=[N+](C)C)C=C2)c2ccccc2)cc1`, the outcome in experiment [2], in [3], in experiment [4], in experiment [6], in experiment [7] and in [8] was inactive. In addition, the call in experiment [9] and in experiment [15] was inactive. Moreover, the AC50 was 543 nM (active) and 1.4 µM (active) in [5]; 5.55 µM (active) in [8]; 933 nM (active) and 1.85 µM (active) in experiment [10]; 474 nM (active) and 475 nM (active) in experiment [11]; 1.61 µM (active) and 2.64 µM (active) in experiment [13]; 0.0152 µM (active) in [16]. Also, the results for the AC50 in [17], in experiment [18] and in experiment [19] were 0.0141 µM (active), 0.0273 µM (active) and 0.0082 µM (active), respectively.
